SMILES strings stand for the structures. Values joined by “and” are separate entries in the source; they are usually repeats but may differ in a detail not shown here. Equal entries are not always repeated. Where a structure was tested more than once in an assay, its records may differ in their call. Active and inactive are the calls of the source. Rule for the calls: active = hit-call score of the fitted dose curve at least 0.9, where 1 is the maximum; inactive = score below 0.9.

Read-out in assay [1]: Interleukin-6 (IL6), IL6 (gene 3569)
As to the kind of experiment: BSK_CASM3C_IL6: BioMAP Diversity Plus: CASM3C Assay for Interleukin-6 (IL6) Biomarker Activity for (AID 2283040). The settings on record: primary human coronary artery smooth muscle cells; actives raise or lower the signal.

Read-out in assay [2]: Tissue plasminogen activator (tPA), PLAT (gene 5327)
As to the kind of experiment: BSK_BE3C_tPA: BioMAP Diversity Plus: BE3C Assay for Tissue plasminogen activator (tPA) Biomarker Activity (AID 2283041).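 For outcome: tPA level quantified by ELISA one day after compound addition.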 The settings on record: primary human bronchial epithelial cells; actives raise or lower the signal. The method, boiled down: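 Human primary bronchial epithelial cells were dosed with chemical and tPA biomarker levels measured by ELISA 24 hours later. Activity was fitted bidirectionally against DMSO as negative control and baseline.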

Read-out in assay [3]: Interleukin-8 (IL8), CXCL8 (gene 3576)
Briefly: BSK_CASM3C_IL8: BioMAP Diversity Plus: CASM3C Assay for Interleukin-8 (IL8) Biomarker Activity (AID 2283042).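 Note: IL-8 protein level quantified by ELISA.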 The settings on record: primary human coronary artery smooth muscle cells; actives raise or lower the signal.

Read-out in assay [4]: Human Leukocyte Antigen - DR isotype (HLADR), HLA-DRA (gene 3122)
Briefly: BSK_CASM3C_HLADR: BioMAP Diversity Plus: CASM3C Assay for Human Leukocyte Antigen - DR isotype (HLADR) Biomarker Activity (AID 2283043).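 Note: cell-surface HLA-DR protein level quantified by ELISA.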 The settings on record: primary human coronary artery smooth muscle cells; actives raise or lower the signal.

Read-out in assay [5]: Macrophage colony-stimulating factor (MCSF), CSF1 (gene 1435)
Briefly: BSK_CASM3C_MCSF: BioMAP Diversity Plus: CASM3C Assay for Macrophage colony-stimulating factor (MCSF) Biomarker Activity (AID 2283044).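 Note: M-CSF protein amount quantified by ELISA after 24 h exposure.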 The settings on record: primary human coronary artery smooth muscle cells; actives raise or lower the signal.

Read-out in assay [6]: Low-density lipoprotein receptor (LDLR), LDLR (gene 3949)
As to the kind of experiment: BSK_CASM3C_LDLR: BioMAP Diversity Plus: CASM3C Assay for Low-density lipoprotein receptor (LDLR) Biomarker Activity (AID 2283045).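 Note: LDLR protein level on the cell surface quantified by ELISA.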 The conditions noted are these: primary human coronary artery smooth muscle cells; actives raise or lower the signal.

Read-out in assay [7]: Monocyte Chemoattractant Protein-1 (MCP1), CCL2 (gene 6347)
Briefly: BSK_CASM3C_MCP1: BioMAP Diversity Plus: CASM3C Assay for Monocyte Chemoattractant Protein-1 (MCP1) Biomarker Activity (AID 2283046).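 Note: MCP-1 level quantified by ELISA 24 h after dosing.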 The conditions noted are these: primary human coronary artery smooth muscle cells; actives raise or lower the signal.

Assay [8] in a line: BSK_CASM3C_Proliferation: Cell Proliferation Assessment in the BioMAP Diversity Plus: CASM3C Assay (AID 2283047).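 Note: sulforhodamine B total protein stain as relative cell number at 560 nm; sub-confluent cells exposed 48 h before staining; fitted both ways against DMSO so gain or loss of cell number.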 The settings on record: primary human coronary artery smooth muscle cells.
Read-out in assay [9]: Monokine induced gamma interferon (MIG), CXCL9 (gene 4283)
As to the kind of experiment: BSK_CASM3C_MIG: BioMAP Diversity Plus: CASM3C Assay for Monokine induced gamma interferon (MIG) Biomarker Activity (AID 2283048).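 Note: MIG protein level measured by ELISA.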 The settings on record: primary human coronary artery smooth muscle cells; actives raise or lower the signal.

Read-out in assay [10]: serum amyloid A (SAA), SAA1 (gene 6288)
As to the kind of experiment: BSK_CASM3C_SAA: BioMAP Diversity Plus: CASM3C Assay for serum amyloid A (SAA) Biomarker Activity (AID 2283049).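 Note: SAA protein level quantified by ELISA.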 The conditions noted are these: primary human coronary artery smooth muscle cells; actives raise or lower the signal.

Assay [11] can be described thus: BSK_CASM3C_SRB: Viability Assessment in the BioMAP Diversity Plus: CASM3C Assay (AID 2283050).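 Note: total protein by SRB staining as cytotoxicity measure in parallel cultures.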 The conditions noted are these: primary human coronary artery smooth muscle cells.
Read-out in assay [12]: Thrombomodulin, THBD (gene 7056)
As to the kind of experiment: BSK_CASM3C_Thrombomodulin: BioMAP Diversity Plus: CASM3C Assay for Thrombomodulin Biomarker Activity (AID 2283051).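 Note: thrombomodulin protein level measured by ELISA 24 h after dosing.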 The conditions noted are these: primary human coronary artery smooth muscle cells; actives raise or lower the signal.

Read-out in assay [13]: Tissue Factor, F3 (gene 2152)
As to the kind of experiment: BSK_CASM3C_TissueFactor: BioMAP Diversity Plus: CASM3C Assay for Tissue Factor Biomarker Activity (AID 2283052).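 Note: cell surface tissue factor protein level read by ELISA.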 The conditions noted are these: primary human coronary artery smooth muscle cells; actives raise or lower the signal.

Read-out in assay [14]: Urokinase-type plasminogen activator receptor (uPAR), PLAUR (gene 5329)
Briefly: BSK_CASM3C_uPAR: BioMAP Diversity Plus: CASM3C Assay for Urokinase-type plasminogen activator receptor (uPAR) Biomarker Activity (AID 2283054).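 Note: cell-surface uPAR protein level quantified by ELISA.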 The conditions noted are these: primary human coronary artery smooth muscle cells; actives raise or lower the signal.

Read-out in assay [15]: Vascular cell adhesion molecule 1 (VCAM1), VCAM1 (gene 7412)
As to the kind of experiment: BSK_CASM3C_VCAM1: BioMAP Diversity Plus: CASM3C Assay for Vascular cell adhesion molecule 1 (VCAM1) Biomarker Activity (AID 2283055).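 Note: VCAM-1 protein level quantified by ELISA on the cells.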 The settings on record: primary human coronary artery smooth muscle cells; actives raise or lower the signal.

Read-out in assay [16]: Collagen III, COL3A1 (gene 1281)
As to the kind of experiment: BSK_hDFCGF_CollagenIII: BioMAP Diversity Plus: hDFCGF Assay for Collagen III Biomarker Activity (AID 2283056). The settings on record: primary human foreskin fibroblasts; actives raise or lower the signal. The method, boiled down: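 ELISA readout of Collagen III in human dermal (foreskin) fibroblasts, taken 24 h post-treatment. Gain or loss relative to DMSO vehicle fitted in both directions.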

Read-out in assay [17]: Epidermal growth factor receptor (EGFR), EGFR (gene 1956)
Briefly: BSK_hDFCGF_EGFR: BioMAP Diversity Plus: hDFCGF Assay for Epidermal growth factor receptor (EGFR) Biomarker Activity (AID 2283057). The conditions noted are these: primary human foreskin fibroblasts; actives raise or lower the signal. The essentials: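 Primary human foreskin fibroblasts were exposed to compound for 24 h, after which cell-surface EGFR was quantified by ELISA. Activity was fitted bidirectionally against the DMSO negative control as baseline.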

Read-out in assay [18]: Interleukin-8 (IL8), CXCL8 (gene 3576)
Briefly: BSK_hDFCGF_IL8: BioMAP Diversity Plus: hDFCGF Assay for Interleukin-8 (IL8) Biomarker Activity (AID 2283058). The settings on record: primary human foreskin fibroblasts; actives raise or lower the signal. The essentials:
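IL-8 levels read by ELISA at 24 hours after dosing human skin fibroblast cultures. Parallel SRB staining assessed overt cytotoxicity, and gain or loss of signal was fitted against DMSO control.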

Assay [19] can be described thus: BSK_hDFCGF_Proliferation: Cell Proliferation Assessment in the BioMAP Diversity Plus: hDFCGF Assay (AID 2283059).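 Note: curves fitted for both rise and fall of signal versus DMSO baseline.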 The conditions noted are these: primary human foreskin fibroblasts. The essentials: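 Total protein read at 560 nm after 0.1% SRB staining of TCA-fixed human skin fibroblasts, […]. Activity is fitted in both directions relative to DMSO as baseline.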

Read-out in assay [20]: Interferon-gamma inducible Protein 10 (IP10), CXCL10 (gene 3627)
As to the kind of experiment: BSK_hDFCGF_IP10: BioMAP Diversity Plus: hDFCGF Assay for Interferon-gamma inducible Protein 10 (IP10) Biomarker Activity (AID 2283053). The conditions noted are these: primary human foreskin fibroblasts; actives raise or lower the signal. The method, boiled down:
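Human foreskin fibroblast primary cells (hDFCGF system) were dosed with chemical and assayed at 24 h; IP-10 measured by ELISA. Activity fitted bidirectionally relative to DMSO negative control as baseline.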

As for `C=CC(=O)OCC(F)(F)C(F)F`, the AC50 is 22.9 µM (active) in [1]; 14.9 µM (active) in [2]; 36.3 µM (active) and 38.8 µM (active) in [4]; 30 µM (active) and 18.2 µM (active) in [5]; 30 µM (active) in assay [8]; 30 µM (active) and 16.9 µM (active) in [9]. In addition, the AC50 in assay [10] was 30 µM (active); in [11] it was 39.8 µM (active) and 43.6 µM (active); in assay [12], 37.3 µM (active) and 24.9 µM (active); in [15], 23.9 µM (active) and 21.1 µM (active); in assay [16], 994 nM (active) and 23.9 µM (active); in [18], 49.8 µM (active) and 48.3 µM (active). In addition, the AC50 in [19] is 30 µM (active) and 39.7 µM (active). Moreover, the result in [1], in [2], in [3], in [6], in [7] and in assay [10] was inactive. Moreover, the outcome in [13], in assay [14] and in assay [17] was inactive.

Take `CC(C)(C)c1ccccc1OP(=O)(Oc1ccccc1)Oc1ccccc1`: the outcome in [1], in assay [2], in assay [3], in [4], in [5] and in [7] was inactive. For the same compound, the outcome in assay [9], in [10], in [13], in assay [14] and in assay [18] was inactive. Also, the AC50 is 4.61 µM (active) in assay [6]; 20 µM (active) in assay [8]; 5.23 µM (active) in assay [11]; 11.7 µM (active) in [12]; 20 µM (active) in assay [20]; 18.7 µM (active) in [15]. Moreover, the figures for the concentration at half-maximal activity (AC50) in [16], in assay [17] and in assay [19] were 2.83 µM (active), 13.5 µM (active) and 15.6 µM (active), respectively.

On to `ClC(Cl)(Cl)c1ccccc1`, for which the result in [1], in assay [2], in [3], in assay [4], in assay [5] and in [6] was inactive. The result in assay [7], in [8], in [9], in assay [10], in assay [11] and in assay [12] was inactive. Besides, the result in assay [13], in assay [20], in assay [14], in assay [15], in assay [16] and in assay [17] was inactive. The result in assay [18] and in [19] was inactive.

`CCOP(=S)(OCC)SCSCC`: the result in assay [1], in assay [2], in [3], in [4], in assay [5] and in [6] was inactive. For the same compound, the result in assay [7], in assay [8], in [9], in assay [10], in assay [11] and in assay [12] was inactive. Further, the outcome in [13], in [20], in [14], in [15], in assay [16] and in [17] was inactive. The result in assay [18] and in [19] was inactive.

`OCC(F)(F)OC(F)(F)C(F)(F)OC(F)(F)C(F)(F)OC(F)(F)CO`: the outcome in assay [1], in assay [2], in assay [3], in assay [4], in assay [5] and in assay [6] was inactive. The outcome in assay [7], in assay [8], in assay [9], in [10], in assay [11] and in assay [12] was inactive. Moreover, the outcome in assay [13], in [14], in [15], in assay [16], in [17] and in [18] was inactive. In addition, the concentration at half-maximal activity (AC50) is 47.2 µM (active) in [8]; 14.9 µM (active) in [16]; 4.15 µM (active) and 36.9 µM (active) in assay [19].

In the case of `O=C(O)C(F)(F)OC(F)(F)C(F)(F)OC(F)(F)F`, the result in assay [1], in [2], in assay [3], in assay [4], in assay [5] and in [6] was inactive. The outcome in [7], in assay [8], in assay [9], in [10], in assay [11] and in assay [12] was inactive. Also, the result in assay [13], in [20], in assay [14], in assay [15], in assay [17] and in [18] was inactive. Further, the result in [19] was inactive. Moreover, the values for the concentration at half-maximal activity (AC50) in [7] and in assay [9] were 1.03 µM (active) and 1.17 µM (active), respectively.
